# Bioassay records from PubChem.
# JMJD2A Tudor inh: JMJD2A Tudor domain (human) inhibition. AID 504339. AlphaScreen JMJD2A-Tudor / H3K4me3 peptide binding. hit rate 4.4% among 390,000. Potency, µM (series often up to 114 µM), without a hit: top-dose activity change, negative = inhibition, hits mostly inhibitors; note: potency is the fitted concentration of half-maximal effect; % is set by controls: 0 for no effect and ±100 for the full control effect; nearly all actives have a fitted effect of over 50% in size
# GLS inh: inhibitors of human glutaminase (GLS) | GLS enzymatic activity, qHTS titration | O94925 | Potency, µM (highest dose often 45.5 µM), without a hit: at the top dose activity change, negative = inhibition, most hits filed as inhibitors | hit rate 0.21% among 410,000; note: potency is the fitted concentration of half-maximal effect; % is set by controls: 0 for no effect and ±100 for the full control effect
#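 Coupled fluorescence readout: glutamate oxidase/HRP/Amplex Red detect glutamate formed by hKGA from L-glutamine (1 mM solution added). Buffer 45 mM KH2PO4 pH 8.2, 0.02% Tween-20; reads at t0 and 30 min RT.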
# BAZ2B inh: blocks human BAZ2B; Q9UIF8; AlphaScreen BAZ2B-H3K14Ac peptide displacement; Potency, µM (highest dose often 114 µM), without a hit: at the highest dose activity change, negative = inhibition, most hits filed as inhibitors; hit rate 4.4% among 360,000; note: potency is the fitted concentration of half-maximal effect; % is set by controls: 0 for no effect and ±100 for the full control effect; nearly all actives have a fitted effect of over 60% in size
#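 BAZ2B 50 nM plus b-H3(5-23)K14Ac 50 nM, PBS pH 7.4/0.01% Tween-20, 30 min RT; compound added (max 110 uM), 30 min RT; streptavidin donor/Ni-chelate acceptor beads 10 ug/mL final, 20 min dark; AlphaScreen read.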
# G9a block: blocks human histone lysine methyltransferase G9a; G9a H3K9 monomethylation, AlphaScreen, 2 h; Potency, µM (titrated, usually from 102 µM), inactives show at the highest dose activity, negative = inhibition, hits mostly inhibitors; hit rate 8.8% among 350,000; AID 504332; note: potency is the fitted concentration of half-maximal effect; % is set by controls: 0 for no effect and ±100 for the full control effect; nearly all actives have a fitted effect of over 75% in size
# Target sequence (Q96KQ7 913-1193 limits assumed): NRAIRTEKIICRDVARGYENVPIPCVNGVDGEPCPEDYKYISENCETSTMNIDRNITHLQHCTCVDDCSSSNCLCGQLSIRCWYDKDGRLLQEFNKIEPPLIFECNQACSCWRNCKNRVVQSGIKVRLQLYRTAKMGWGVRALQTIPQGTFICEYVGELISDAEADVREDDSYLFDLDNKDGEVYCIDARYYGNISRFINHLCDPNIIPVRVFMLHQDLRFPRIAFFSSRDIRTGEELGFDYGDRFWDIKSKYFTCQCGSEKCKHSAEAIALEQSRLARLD
#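 G9a (20 nM) was preincubated 15 min with compound, then reacted 2 h at room temperature with 500 nM biotin-H3K9 peptide and 20 µM SAM. Monomethyl-H3K9 detected by AlphaScreen using anti-H3K9me1 antibody.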
# HP1b chromo inh: inhibitors of HP1-beta chromodomain binding to methylated histone tails | AlphaScreen HP1-beta / biotin-H3K9me3 peptide binding | P83916 | hit rate 0.56% among 390,000 | Potency, µM (series often up to 114 µM), for the others: at the highest dose activity change, negative = inhibition, actives largely listed as inhibitors | AID 540317; note: potency is the fitted concentration of half-maximal effect; nearly all actives have a fitted effect of over 70% in size
# Target sequence (P83916 whole entry, looked up): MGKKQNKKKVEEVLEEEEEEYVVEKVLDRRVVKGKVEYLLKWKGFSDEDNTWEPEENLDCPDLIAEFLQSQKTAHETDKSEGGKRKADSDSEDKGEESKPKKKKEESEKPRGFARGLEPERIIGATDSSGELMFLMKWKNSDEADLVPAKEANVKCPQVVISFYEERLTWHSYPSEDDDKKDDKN
#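 HP1-beta protein (50 nM final) preincubated 30 min at room temperature with biotinylated H3(1-18)K9me3 peptide (50 nM) in PBS pH 7.4, 0.01% Tween-20, then compound added for 30 min. AlphaScreen streptavidin donor/nickel chelate acceptor beads (10 ug/mL final), 30 min dark, luminescence read.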
# 12-hLO cuvette: 12-hLO (human) inhibition, 8HQ series round 1. shares compounds with BAZ2B inh. hit rate 60% among 35. AID 2163. Potency, µM, usual class: inhibitors. purified 12-hLO, cuvette UV 234 nm product formation;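 active = compounds that slowed 12-hLO product formation enough to yield a measured IC50 potency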
# JMJD2E inh: JMJD2E demethylase inhibition by 8HQ compounds. shares compounds with BAZ2B inh. JMJD2E demethylase, FDH-coupled NADH fluorescence (FDH is formaldehyde dehydrogenase). AID 493212. Potency, µM (doses to about 57 µM), without a hit: at the highest dose activity, negative = inhibition, most hits filed as inhibitors. hit rate 89% among 130
# ME-1 prolif: ME-1 cell growth inhibition; shares compounds with BAZ2B inh; ME-1 cell proliferation, ATP luminescence, 48 h; Potency, µM (titrated, usually from 56.1 µM), inactives show at the top dose activity change, negative = inhibition, usual class: inhibitors; hit rate 20% among 140
# The depositor's hits bear a star; i = inactive; ? = inconclusive; / = no result given; [ ] = another dose, or the depositor's remark. Hits are enriched below; roughly 10% of the tested compounds scored in any of these assays. Unless noted, calls come from the whole dose curve; as a rule, active = well fitted curve in the direction sought with a large enough effect; inconclusive = small, poorly fitted or top-dose-only effect, or another doubt; inactive = no such curve, though single readings can be large; an effect the other way counts as inactive or inconclusive.
SMILES,JMJD2A Tudor inh,GLS inh,BAZ2B inh,G9a block,HP1b chromo inh,ME-1 prolif,others
COC(=O)Cc1c(C)c2ccc(OCC(=O)N(C)C3CCS(=O)(=O)C3)cc2oc1=O (stereo not given),-5%,0%,-9%,/,37%,/,
Cc1ccc(-c2nnc3ccccc3c2C(=O)Nc2cccc(C(F)(F)F)c2)cc1,-14%,4%,-23%,-16%[59 µM],59%,/,
CCC(=O)NC(C)c1cc(Cl)c2cccnc2c1O (stereo not given),79µM*,19%,32µM*,37%[12.7 µM],44%,/,12-hLO cuvette=50µM*;JMJD2E inh=29µM*
O=[N+]([O-])c1cc2c(cc1/C=N/n1c(-c3ccccn3)n[nH]c1=S)OCO2,4µM*,-18%,7.1µM*,0.79µM*,?,?,
O=c1c(O)cccc2cc(O)c(O)c(O)c12,0.89µM*,1.6µM*,0.79µM*,0.56µM*,?,?,
C#CC(=O)N(c1cc(OC)ccc1OC)C(C(=O)NC1CCCC1)c1cccs1 (stereo not given),-19%,12%,11%,-48%[59 µM],33%,/,
Cc1ccc(Cl)cc1NC(=S)N(CCN(C)C)C(C)c1ccccn1 (stereo not given),-2%,9%,/,-26%,21%,-7%[25.6 µM],
CC(=O)NC(c1cccs1)c1cc(F)c2cccnc2c1O (stereo not given),79µM*,8%,25µM*,2%[12.7 µM],14%,/,12-hLO cuvette=2µM*;JMJD2E inh=29µM*
COc1ccc(Cl)cc1NC(=O)[C@H]1O[C@@H]2OC(C)(C)O[C@@H]2[C@H]2OC(C)(C)O[C@H]21,-13%,-4%,-15%,4%[59 µM],62%,/,
Cc1c(C(=O)NC(C)c2ccccc2)sc2ncnc(N(C)C3CCCCC3)c12 (stereo not given),-17%,0%,-3%,6%[59 µM],25%,/,
O=C1CSC(=S)N1/N=C/c1ccc(O)c(O)c1O,3.2µM*,?,2.8µM*,1.3µM*,1.8µM*,?,
O=C1c2ccccc2C(=O)c2c(Nc3ccc(CCO)cc3)ccc(O)c21,8.9µM*,12%,1.8µM*,3.5µM*,8.9µM*,?,
Cc1ccc(CNC(=O)c2ccc(N3CCC4(CC3)CC(c3cccc(Br)c3)=NO4)c([N+](=O)[O-])c2)cc1,-27%,6%,-21%,7%[2.33 µM],7%,/,
Nc1nc(-c2ccccc2)c(N=Nc2cccnc2)s1,-33%,0%,7.9µM*,40µM*,?,-5%[25.6 µM],
O=C(COC(=O)c1cccc(OC(F)F)c1)Nc1cccc(S(=O)(=O)N2CCCC2)c1,-9%,6%,/,/,23%,/,
COc1ccc(CNC(=O)CSCc2ccc(C)cc2)c(OC)c1,-3%,1%,6%,-2%[59 µM],58%,/,
COC(=O)Cn1c(C(=O)N2CCCC2)cc2c1C[C@H]1CN(C(=O)c3ccccc3)[C@@](Cc3ccc(OC)cc3)(C(=O)OC)[C@@H]21,/,-5%,/,/,/,/,
CC(=O)NC(c1ccco1)c1cc(F)c2cccnc2c1O (stereo not given),56µM*,-6%,20µM*,-20%[12.7 µM],23%,/,12-hLO cuvette=5µM*;JMJD2E inh=29µM*
CCc1ccc2cc3c(cc2n1)C(=O)c1ccccc1-3,/,3%,/,/,/,/,
COc1cc(OC)cc(C(=O)N[C@H](C(=O)OCC(=O)Nc2cccnc2Cl)C(C)C)c1,-18%,-1%,10%,-5%[59 µM],12%,/,
CC(=O)NC(c1ccco1)c1cc(Cl)c2ccc(Cl)nc2c1O (stereo not given),-26%,21%,-5%,?,23%,/,12-hLO cuvette=i;JMJD2E inh=121%
CC(=O)NC(C)c1cc(Cl)c2cccnc2c1O (stereo not given),79µM*,17%,35µM*,27%[12.7 µM],27%,/,12-hLO cuvette=i;JMJD2E inh=29µM*
Cc1ccc(NC(=O)/C(C#N)=C/c2ccc(-c3ccc(Cl)c(C(=O)O)c3)o2)cc1C,-20%,-3%,-27%,-51%[59 µM],-8%,/,
Cc1cccc(NC(=O)CSc2nc3ccc(NC(=O)COc4ccc(Cl)cc4)cc3s2)c1,-16%,-7%,-14%,-25%[59 µM],26%,/,
Nc1nc(-c2ccc3c(c2)NC(=O)CO3)cs1,?,21%,?,?,-1%,-2%[25.6 µM],
SMILES,JMJD2A Tudor inh,GLS inh,BAZ2B inh,G9a block,HP1b chromo inh,ME-1 prolif,others
Cc1ccc2c(c1)c1c(c(=O)n(-c3ccccc3C)c(=O)n1Cc1cccc(F)c1)n2C,-13%,7%,-25%,-25%[59 µM],45%,/,
CCc1sc(N)nc1-c1ccccc1,-36%,19%,?,?,-10%,-7%[25.6 µM],
CSc1nc2c(cc1C#N)CCCCC2,41%,-8%,64%,-6%[59 µM],57%,/,
CC(=O)NCc1cc(Cl)c2cccnc2c1O,/,/,10µM*,12%[12.7 µM],/,/,12-hLO cuvette=i;JMJD2E inh=20µM*
Fc1ccc(Nc2nc3nonc3nc2Nc2cccc(C(F)(F)F)c2)cc1,?,5%,?,-41%[59 µM],-10%,/,
CCNc1ncc2nc(-c3cccc(C#N)c3)c(=O)n(CCC#N)c2n1,/,/,/,3%[0.501 µM],/,/,
COc1cccc(-c2nnc3sc(-c4ccccn4)nn23)c1,6%[11.4 µM],3%,/,-1%[59 µM],?,/,
O=C(c1ccc(Cl)c([N+](=O)[O-])c1)N1CCN(c2ccccn2)CC1,-20%,20%,-5%,-13%[59 µM],18%,/,
O=C(O)c1cccnc1C(=O)O,0.89µM*,19%,6.3µM*,3.5µM*,13%,-13%,
Cc1cc(O)c(C=O)c2c1C(=O)Oc1c(COC(=O)/C=C/C(=O)O)c(O)c(C(=O)O)c(C)c1O2,/,/,/,?,/,10%,
Nc1c(C(=O)NCC2CCCO2)sc2nc3c(c(-c4ccco4)c12)CC/C3=C\c1ccco1 (stereo not given),2µM*,?,8.9µM*,8.9µM*,?,?,
Cc1c(C)n(C)c2ccc(C(=O)NCc3cccc(F)c3)cc12,?,9%,?,?,0%,/,
O=C(O)c1cc(O)c2c(c1)[C@H]([C@H]1c3cc(C(=O)O)cc(O)c3C(=O)c3c(O[C@@H]4OC(CO)C(O)C(O)C4O)cccc31)c1cccc(O[C@@H]3OC(CO)C(O)C(O)C3O)c1C2=O (stereo not given in full),/,-88%,/,-148%[2.33 µM],/,-19%,
COc1ccc(-c2nc3ccccc3nc2-c2ccc(OC)cc2)cc1,100%,-1%,90%,379%,194%,/,
CCC(=O)NC(c1cccs1)c1cc([N+](=O)[O-])c2cccnc2c1OC (stereo not given),/,?,?,?,/,/,12-hLO cuvette=i;JMJD2E inh=4.6µM*
COCCCN1CCN(C2Cc3ccccc3Sc3ccc(Cl)cc32)CC1 (stereo not given),22µM*,3%,?,?,-13%,-22%[25.6 µM],
CC(C(=O)Nc1ccc([N+](=O)[O-])cc1)N1CCN(C/C=C/c2ccccc2)CC1 (stereo not given),?,5%,-11%,-20%,-25%,/,
